Measurements reported in paper PMC4336329 (PLoS ONE, 2015).
Among all 310,000 compounds or so, about 14,000 (4.5%) showed an effect of 50% or more. The effect is printed as a negative number. The full list was thinned out, with strong results kept by preference.

molecular target: human ether-à-go-go-related gene (hERG) potassium channel (human, UniProt Q12809); assay: primary screen, population patch clamp on CHO cells stably expressing hERG; higher = less effect of the substance
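Note: peak tail current of the secondary pulse compared with the same well before compound.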

human ether-à-go-go-related gene (hERG) potassium channel, sequence (Q12809 whole entry, looked up): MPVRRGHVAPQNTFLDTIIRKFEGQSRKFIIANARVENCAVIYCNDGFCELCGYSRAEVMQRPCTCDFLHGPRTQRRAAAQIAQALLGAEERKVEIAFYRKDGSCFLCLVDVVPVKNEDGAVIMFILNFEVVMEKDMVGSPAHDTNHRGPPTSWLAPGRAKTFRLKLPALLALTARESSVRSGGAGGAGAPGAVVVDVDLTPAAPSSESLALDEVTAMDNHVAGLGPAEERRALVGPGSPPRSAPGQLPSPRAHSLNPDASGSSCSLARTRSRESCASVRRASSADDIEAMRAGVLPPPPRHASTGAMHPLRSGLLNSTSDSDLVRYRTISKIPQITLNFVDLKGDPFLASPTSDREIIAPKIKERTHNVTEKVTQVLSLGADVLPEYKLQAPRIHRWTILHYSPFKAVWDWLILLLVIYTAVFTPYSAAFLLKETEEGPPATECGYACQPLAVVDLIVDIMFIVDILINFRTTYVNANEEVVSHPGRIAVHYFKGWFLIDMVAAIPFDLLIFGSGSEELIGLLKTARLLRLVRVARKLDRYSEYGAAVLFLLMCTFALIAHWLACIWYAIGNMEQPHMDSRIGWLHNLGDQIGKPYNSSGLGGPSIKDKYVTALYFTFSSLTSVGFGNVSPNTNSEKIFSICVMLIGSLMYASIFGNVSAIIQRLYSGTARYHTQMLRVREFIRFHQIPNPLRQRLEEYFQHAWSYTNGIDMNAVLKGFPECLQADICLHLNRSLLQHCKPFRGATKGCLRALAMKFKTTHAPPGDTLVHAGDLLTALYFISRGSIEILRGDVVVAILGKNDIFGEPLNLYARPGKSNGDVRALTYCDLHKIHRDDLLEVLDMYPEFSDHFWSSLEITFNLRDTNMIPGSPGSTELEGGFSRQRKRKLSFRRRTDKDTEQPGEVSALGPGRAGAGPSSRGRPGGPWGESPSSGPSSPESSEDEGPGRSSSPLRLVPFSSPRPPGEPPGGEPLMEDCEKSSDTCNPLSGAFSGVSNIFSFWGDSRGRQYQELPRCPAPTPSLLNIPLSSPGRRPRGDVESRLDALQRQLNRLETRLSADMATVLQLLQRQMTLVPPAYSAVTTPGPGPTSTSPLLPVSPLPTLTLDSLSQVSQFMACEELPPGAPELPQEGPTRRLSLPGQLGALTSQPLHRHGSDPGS

Row | SMILES | hERG current change (%, negative = inhibition) at 10uM [%]
1 | O=C(CN1CCN(c2ccccc2)CC1)Nc1ccc(F)cc1 | -39.7
2 | CN(C)S(=O)(=O)c1ccc(C(=O)OCC(=O)Nc2ccccc2OC(F)F)cc1 | -5.82
3 | CCOC(=O)CSc1nnc(NC(=O)NC(C)C)s1 | 5.74
4 | CNC(CC(C)C)C(=O)NC1C(=O)NC(CC(N)=O)C(=O)NC2C(=O)NC3C(=O)NC(C(=O)NC(C(=O)O)c4cc(O)cc(O)c4-c4cc3ccc4O)C(O)c3ccc(c(Cl)c3)Oc3cc2cc(c3OC2OC(CO)C(O)C(O)C2OC2C[C@](C)(N)C(O)C(C)O2)Oc2ccc(cc2Cl)C1O (some centres unmarked) | 9.61
5 | O=c1c2ccccc2nc(/C=C/c2ccccc2)n1CCCO | -8.23
6 | O=C(CCc1nc2ccccc2c(=O)[nH]1)NNC(=O)COc1ccc(Br)cc1 | 6.48
7 | Cc1cc(C)c2c(SC(C)C)nc(N)nc2n1 | -4.12
8 | Cl.O=C(CN1C2=NCCN2c2ccccc21)N1CCOCC1 | 9.79
9 | C#Cc1cccc(C(=O)NC2CCCN(C3Cc4ccccc4C3)C2)c1 (centres unmarked) | -64.4
10 | CN(C(=O)c1ccccc1C(=O)OCC(=O)Nc1ccccc1)c1ccccc1 | 0.655
11 | COc1ccc(-c2nnnn2C(C)C)cc1S(=O)(=O)Nc1ccccc1 | -13.9
12 | O=C(CN1CCN(c2cccc(Cl)c2)CC1)NCc1ccccc1 | -15.5
13 | Cc1ccc(CN2CC(C(=O)N3CCN(S(=O)(=O)c4ccc(C)cc4C)CC3)CC2=O)cc1 (centres unmarked) | -28.2
14 | CCOC(=O)[C@@H]1[C@H]2COc3cc(OC)ccc3[C@@H]2N2C(=O)N(c3ccc(C(F)(F)F)cc3)C(=O)[C@]12C | 15.1
15 | O=C(c1cc(COc2c(F)cccc2F)on1)N1CCN(C2CCCCC2)C(=O)C1 | -17.5
16 | Cc1cc(C)cc(C(=O)NCC(=O)OCC(=O)c2cc(C)n(CC(F)(F)F)c2C)c1 | 1.83
17 | O=C(Oc1c(Cl)cc(Cl)c2ccccc12)N1CCCC1 | -25.9
18 | CCOC(=O)/C=C(\C)Sc1cc(=O)oc2ccccc12 | -40.4
19 | O=C(O)c1ccccc1-c1nc2ccccc2c(=O)n1O | 14.9
20 | CC(=O)NCCc1ccc(S(=O)(=O)Nc2ccc3c(c2)OCCO3)cc1 | 12.3
21 | COc1ccc(C(Sc2ccccc2)c2ccccc2)cc1OC (centres unmarked) | 7.26
22 | COC(=O)c1ccc(CN2CCCC(C(=O)Nc3cccc(-n4cnnn4)c3)C2)cc1 (centres unmarked) | -47.7
23 | COc1ccc(Oc2ccccc2/C=N/O)cc1 | 4.99

Row | SMILES | hERG current change (%, negative = inhibition) at 10uM [%]
24 | COC(=O)c1ccc(N2C(=O)Nc3ccccc3N2O)cc1 | 12.5
25 | Cc1nonc1NC(=O)OC1CCCCC1 | 1.97
26 | Cc1ccc(S(=O)(=O)NCc2ccc(C(=O)N3CCN(c4ccccc4)CC3)cc2)cc1 | -18.6
27 | COc1ccc(CC(=O)NC(c2ccccc2)c2ccc(C)cc2)c(OC)c1 (centres unmarked) | 11.3
28 | CCOc1ccc(S(=O)(=O)NCCC(=O)NCc2cccnc2)cc1 | 4.31
29 | COc1ccc(CCN(C)C(=O)C2CCN(Cc3ccc(C)cc3)CC2)cc1OC.O=C(O)C(=O)O | -60.8
30 | CC1CCC/C=C/C2CC(O)CC2C(O)/C=C/C(=O)O1 (centres unmarked) | -2.12
31 | CCOC(=O)c1cnc2c(OC)cccc2c1Oc1ccccc1 | 3.3
32 | CN(C)C(=O)CSc1ccc(S(=O)(=O)N2CCOCC2)cn1 | 10.6
33 | CCC(Oc1ccccc1)C(=O)NCCOC (centres unmarked) | -8.48
34 | O=C(Cc1cn2ccsc2n1)Nc1nc2c(s1)CCCC2 | -0.221
35 | Cc1cc(N2CCN(C(=O)c3ccco3)CC2)n2ncc(-c3ccccc3)c2n1 | -50.5
36 | CN(c1ccccc1)S(=O)(=O)c1ccc(Cl)c(C(=O)NCC(c2ccco2)N2CCCC2)c1 (centres unmarked) | -50.9
37 | COc1ccccc1C(=O)Nc1nc(-c2cccs2)c(NC(C)=O)s1 | -7.05
38 | CCOc1ccc(OCC)c(NC(=O)CN2CCN(C(=O)c3ccco3)CC2)c1 | -59
39 | CCC(=O)c1ccc(OCC(O)Cn2nc(C)c(Br)c2C)cc1 (centres unmarked) | -97.8
40 | COc1ccccc1CN1CCCC(N2CCN(c3ccccc3OC)CC2)C1 (centres unmarked) | -11.9
41 | COc1ccc(CCNC(=O)COc2ccc(-c3ccc(C)cc3)cc2)cc1OC | -9.64
42 | S=C(NC1CC1)SCc1ccco1 | -11.5
43 | CCn1cc(C(=O)NCCN(CC(C)C)CC(C)C)c(=O)c2cc(S(=O)(=O)N3CCOCC3)ccc21 | -14.1
44 | CN1CC(C(=O)c2ccc(Cl)cc2)C(c2ccc(Cl)cc2Cl)C1 (centres unmarked) | -49.2
45 | CCOC(=O)N1CCN(C(=O)COc2cc(=O)n(CC)c3ccccc23)CC1 | -17
46 | Cc1c(C(=O)N/N=C/c2ccc(-c3ccccc3[N+](=O)[O-])o2)sc(N)c1C#N | 12.1

Row | SMILES | hERG current change (%, negative = inhibition) at 10uM [%]
47 | Cc1ccc(O)c(C(CC(=O)N2CCCC2)c2ccccc2)c1 (centres unmarked) | -18.9
48 | Cc1ccccc1S(=O)(=O)Cc1ccc(C(=O)NCCN(CC(C)C)CC(C)C)o1 | -43.6
49 | Cc1cc(N2CCC(C)CC2)nc(-n2nc(C)cc2C)n1 | -30.3
50 | CCOC(=O)/C=c1\s/c(=C\c2c(OC)ccc3ccccc23)c(=O)n1CC(=O)NCC1CCCO1 (centres unmarked) | 2.13
51 | CCc1ccc2c(c1)Sc1ccccc1CC2N1CCN(C)CC1.CS(=O)(=O)O.O (centres unmarked) | -69
52 | Cc1cc(N)ccc1N=Nc1c(C)n(C)n(-c2ccccc2)c1=O | -5.57
53 | COc1cc(O)c(C(CCN2CCCC(C)C2)c2ccc3c(c2)OCO3)c(OC)c1 (centres unmarked) | -77.5
54 | CCN1CCN(c2ncnc3scc(-c4ccc(C)c(C)c4)c23)CC1 | -76.4
55 | OCCN1CCN(Cc2cc(Br)cc(Br)c2O)CC1 | -60.8
56 | COc1ccc(C(=O)c2coc3ccc(O)c(CN4CCCCC4)c23)cc1 | -76.9
57 | Cl.OC(CNCc1ccc(-c2ccccc2)cc1)c1ccccc1 (centres unmarked) | -16.1
58 | COc1ccc(Cl)cc1C(=O)NC(=S)Nc1ccccc1N1CCOCC1 | 10.2
59 | COc1ccc(C(CNc2nc(-c3cccnc3)nc3ccccc23)N(C)C)cc1 (centres unmarked) | -59.2
60 | COc1ccc(C(=O)N2CCN(CCNC(=O)C(=O)Nc3ccc(Br)cc3)CC2)cc1 | -80
61 | Cc1cc(C)nc(SCc2ccc(C(=O)N/N=C/c3ccncc3)cc2)n1 | -50.5
62 | COc1cc(CN2CC=C(c3ccc(F)cc3)CC2)cc(OC)c1 | -57.3
63 | CCOc1ccc(OCC)c(S(=O)(=O)NCc2ccccn2)c1 | -1.02
64 | COc1ccc2nc(C)cc(NCc3cccc(C(F)(F)F)c3)c2c1 | -31.7
65 | Cc1sc(NC(=O)C2=COCCO2)nc1-c1ccc(Cl)cc1 | 13
66 | O=C(CN1CCN(c2ccccc2)CC1)N/N=C/c1cccc(F)c1 | 4.27
67 | COc1ccc(OC)c(Nc2nc(NCc3ccco3)c3ccccc3n2)c1.Cl | -12.2
68 | COc1ccc(CCN(C)C(=O)C2CCCN(Cc3ccc(OC)c(OC)c3)C2)cc1OC.O=C(O)C(=O)O (centres unmarked) | -3.31
69 | CCSc1ncnc2c1sc1nc3c(cc12)COC(C)(C)C3 | -2.04

Row | SMILES | hERG current change (%, negative = inhibition) at 10uM [%]
70 | CCN(CC)CCCNC(=O)c1cc2c(=O)n(CC)c3ccccc3c2s1 | -14.9
71 | COc1ccc(N=C2SC(CC(=O)Nc3ccccc3)C(=O)N2CCc2ccccn2)cc1 (centres unmarked) | -32.6
72 | O=S(=O)(NCC(c1cccnc1)N1CCOCC1)c1ccc(Cl)cc1 (centres unmarked) | 4.89
73 | COc1ccc([N+](=O)[O-])cc1N(CC(O)CN(C)C)S(=O)(=O)c1ccccc1 (centres unmarked) | 5.54
74 | CCn1c(Sc2ccc([N+](=O)[O-])cn2)nnc1-c1ccco1 | -66.5
75 | C(=N\Nc1nc(Nc2ccccc2)nc(Nc2ccccc2)n1)/c1cccnc1 | -4.87
76 | COc1cc(OC)c(C(=O)OCC(=O)c2cc(C)n(CC3CCCO3)c2C)cc1OC (centres unmarked) | 13.3
77 | Cc1cc(N2CCN(C)CC2)nc2ccc(NC(=O)CCC(=O)NCCC(C)C)cc12 | 13.8
78 | COc1cc(CN2CCC(n3nccc3NC(=O)c3ccccc3OC)CC2)ccc1F | -76.7
79 | O=C(Cc1cccs1)NCCn1ccc2ccccc21 | -6.95
80 | Cl.O=C(c1ccco1)N1CCN(CCOc2ccc(F)cc2)CC1 | -47.4
81 | CN1CCN(c2ccc(NC(=O)COc3ccc4ccccc4c3)cc2)CC1 | -17.3
82 | COc1ccc(CN2CCN(CCCc3ccccc3)CC2)c(OC)c1 | -76.6
83 | COc1ccc(C(c2nnnn2Cc2cccs2)N2CCN(c3ccccc3F)CC2)cc1 (centres unmarked) | 4.04
84 | O=C1c2ccccc2C(=O)C1c1ccc2ccccc2n1 | -13.4
85 | COc1ccc(OC)c(CCNC(=O)C(C)n2nc(C)c3c(C)n(-c4ccccc4)nc3c2=O)c1 (centres unmarked) | -0.756
86 | Cc1ccc(SCC(=O)NCc2ccncc2)cc1 | -6.77
87 | CC(C)C[C@H](NC(=O)C1CC(=O)N(c2ccc3c(c2)OCO3)C1)C(=O)NC1CCCC1 (some centres unmarked) | -0.704
88 | CC1CCN(C(=S)NCCc2ccccc2)CC1 | -15.2
89 | COCCNC(=O)CCC1CCN(Cc2ccc(-c3ccccc3)cc2)CC1 | -63.6
90 | COc1ccc(CCn2nnnc2C(c2ccc(Cl)cc2)N2CCN(C)CC2)cc1OC.Cl (centres unmarked) | -11.6
91 | O=C(NCC(c1cccs1)N1CCOCC1)c1ccc(Cl)c([N+](=O)[O-])c1 (centres unmarked) | -31.9
92 | CC12CCC(C(=O)N(CC(O)CN3CCN(Cc4ccccc4)CC3)C1=O)C2(C)C.Cl (centres unmarked) | -6.03
